The values below come from PubChem BioAssay.

The source made the active and inactive calls.

Test [1] can be described thus: small-molecule microarray binders of probe aNog, primary screen, biochemical, biotinylated probe, 635/667 nm fluorescence (AID 1115).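 Further: probe is biotinylated aNog protein used at 0.15 µg/mL for 1 h at 4 C; z-score combines 667 nm fluorescence of each spot with its signal to noise.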 As to conditions: higher = more signal.
Test [2] addresses Torsin-1A-interacting protein 1 (Homo sapiens) (UniProt Q5JTV8). The experiment in a line: LAP1 binders from COS7 cell lysate, primary screen, small-molecule microarray, 635/667 nm fluorescence (AID 1116). As to conditions: COS7-hLAP1 lysate binding, 635 nm fluorescence, higher = more signal.
Test [3] addresses Albumin (Bos taurus) (UniProt P02769). The experiment in a line: bovine serum albumin binders on microarray, profiling panel, artefact control for SMM control protein annotation, biochemical, small-molecule microarray, Alexa647 label, 635/667 nm fluorescence (AID 1118).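 Further: score merges 667 nm emission intensity and signal-to-noise per printed compound spot.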 As to conditions: BSA-A647 binding, fluorescence 635 nm, higher = more signal.
Test [4] is described as follows: small-molecule microarray binders of probe aXIP, primary screen, biochemical, NeuroSMM set, 635/667 nm fluorescence (AID 1119).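 Further: probe is the protein aXip251-270 applied at 1 µg/mL to compound-printed slides; binding of probe to printed compounds measured as 667 nm fluorescence plus signal to noise.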 As to conditions: higher = more signal, called active from +8 up or from −8 down.
Test [5] is described as follows: small-molecule binders of probe aNOTCH3, primary screen, biochemical, small-molecule microarray, 635/667 nm fluorescence (AID 1120).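 Further: probe is a biotin-tagged antibody raised against NOTCH3 rather than NOTCH3 protein; score merges spot fluorescence near 667 nm with spot signal to noise.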 The following applies: higher = more signal.
A short description of test [6]: small-molecule binders of probe aNOTCH2, primary screen, biochemical, small-molecule microarray, 635/667 nm fluorescence (AID 1121).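 Further: score merges feature fluorescence read at 667 nm with its signal to noise.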 The following applies: higher = more signal.
The target of test [7] is Carbonic anhydrase 2 (Homo sapiens) (UniProt P00918). The experiment in a line: CAII small-molecule binders, profiling panel, biochemical, small-molecule microarray, Alexa647-labelled CAII (AID 1122). As to conditions: CAII-A647 binding fluorescence, higher = more signal.
The nature of test [8]: COS7 lysate on small-molecule microarray, probe aHis, 635 nm (AID 1123).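 Further: z-score combines 667nm fluorescence intensity with signal-to-noise per printed compound spot.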 As to conditions: COS7 cell lysate, fluorescence, higher = more signal.
Test [9] is described as follows: compound binding in COS7 lysate, probe aLAP1, primary screen, cell lysate, small-molecule microarray (AID 1124).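 Further: lysate comes from COS7 cells expressing LAP1 and is applied at 0.3 µg/mL; score merges spot fluorescence near 667 nm with signal-to-noise over triplicate slides.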 As to conditions: probe aLAP1, fluorescence, higher = more signal.
In test [10] the test system is Sam68 (KHDRBS1). Description: Sam68 small-molecule binders, primary screen, biochemical, small-molecule microarray, 635 nm fluorescence (AID 1125).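 Further: score merges 667 nm channel intensity with signal to noise over triplicate slides.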 As to conditions: small-molecule microarray binding, higher = more signal.
For test [11], the system named is Chordin-like protein 2 (CHRDL2). Description: CHRDL2 small-molecule binders, primary screen, biochemical, small-molecule microarray, 635 nm fluorescence (AID 1126).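 Further: printed compound slides probed with Chrdl2 protein at 4 µg/mL for 1 h at 4 C; score merges 667 nm emission intensity with signal to noise over three replicate slides.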 As to conditions: small-molecule microarray binding, fluorescence 635 nm; higher = more signal.
Test [12] deals with Concanavalin-A (Canavalia ensiformis) (UniProt P02866). Description: ConA small-molecule binders, primary screen, artefact control for SMM control protein annotation, biochemical, small-molecule microarray, Alexa647 label, 635 nm (AID 1127).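 Further: z combines 667 nm emission intensity with signal-to-noise across three replicate slides.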 The following applies: ConA-A647 binding fluorescence, higher = more signal.
Concanavalin-A (Canavalia ensiformis), sequence (P02866 whole entry, looked up): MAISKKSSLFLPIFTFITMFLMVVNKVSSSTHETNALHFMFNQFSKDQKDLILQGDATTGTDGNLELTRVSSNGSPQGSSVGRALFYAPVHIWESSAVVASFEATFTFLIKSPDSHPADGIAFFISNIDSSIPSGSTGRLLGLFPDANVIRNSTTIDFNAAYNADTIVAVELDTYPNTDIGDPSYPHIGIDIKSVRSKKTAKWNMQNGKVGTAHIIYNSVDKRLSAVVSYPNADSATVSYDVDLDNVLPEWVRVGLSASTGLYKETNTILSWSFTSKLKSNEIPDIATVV
Test [13] is described as follows: anti-His antibody binders, primary screen, artefact control for SMM control protein annotation, biochemical, small-molecule microarray, 635 nm fluorescence (AID 1128).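 Further: score merges feature fluorescence with signal-to-noise for each printed compound spot.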 The following applies: anti-His Alexa647 antibody binding, higher = more signal.
The subject of test [14] is Human papillomavirus type 1a E7 protein (residues 1-88). The experiment in a line: HPV1a E7 small-molecule binders, primary screen, biochemical, small-molecule microarray, residues 1-88, 635 nm (AID 1129). The following applies: small-molecule microarray binding, fluorescence 635 nm; higher = more signal.
Test [15] has as its target Focal adhesion kinase 1 (Homo sapiens) (UniProt Q05397). The experiment in a line: small-molecule microarray binders of FAK, primary screen, biochemical, 635/667 nm fluorescence, BSA, DTT (AID 1130).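 Further: composite of spot emission at 667 nm and signal to noise over triplicate slides.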 As to conditions: PTK2 binding, 635 nm fluorescence, higher = more signal.
Test [16] relates to Fibrinogen (Alexa647-labelled). Description: fibrinogen binders on compound microarrays, profiling panel, artefact control for SMM control-protein annotation, biochemical, small-molecule microarray, 635/667 nm fluorescence (AID 1131).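 Further: z-score merges 667 nm fluorescence with per-spot signal-to-noise over triplicate slides.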 As to conditions: fibrinogen-A647 binding fluorescence, higher = more signal.
Test [17] concerns the target Follistatin (Homo sapiens) (UniProt P19883). Description: follistatin binders on small-molecule microarrays, primary screen, biochemical, small-molecule microarray, 635/667 nm fluorescence (AID 1132). As to conditions: FST binding, 635 nm fluorescence, higher = more signal.
In test [18] the target is Fibroblast growth factor 2 (Homo sapiens) (UniProt P09038). The experiment in a line: FGF2 binders on small-molecule microarrays, primary screen, biochemical, small-molecule microarray, 635/667 nm fluorescence (AID 1133). As to conditions: small-molecule microarray binding, FGF2, fluorescence 635/667; higher = more signal.
Fibroblast growth factor 2 (Homo sapiens), sequence (P09038 whole entry, looked up): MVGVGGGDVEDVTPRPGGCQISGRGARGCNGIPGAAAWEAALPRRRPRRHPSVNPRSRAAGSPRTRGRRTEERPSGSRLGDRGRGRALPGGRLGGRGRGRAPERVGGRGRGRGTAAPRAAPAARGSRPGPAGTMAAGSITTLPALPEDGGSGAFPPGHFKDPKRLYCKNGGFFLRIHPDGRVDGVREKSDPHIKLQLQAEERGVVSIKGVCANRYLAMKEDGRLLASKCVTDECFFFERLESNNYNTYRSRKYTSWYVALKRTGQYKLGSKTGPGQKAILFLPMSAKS
The nature of test [19]: mitochondrial membrane potential change in A549 cells, profiling panel, cell-based, JC-1 fluorescence, basal, 24 h, 100 nL (AID 1138).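 Further: A549 lung adenocarcinoma cells under basal conditions with no added stimulus; test concentration not given here.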 The following applies: higher = more signal.
The test system of test [20] is Lefty1. The experiment in a line: Lefty1 binders on small-molecule microarrays, primary screen, biochemical, small-molecule microarray, 635/667 nm fluorescence (AID 1139). As to conditions: small-molecule microarray binding, fluorescence 635/667; higher = more signal.

Torsin-1A-interacting protein 1 (Homo sapiens), sequence (Q5JTV8 whole entry, looked up): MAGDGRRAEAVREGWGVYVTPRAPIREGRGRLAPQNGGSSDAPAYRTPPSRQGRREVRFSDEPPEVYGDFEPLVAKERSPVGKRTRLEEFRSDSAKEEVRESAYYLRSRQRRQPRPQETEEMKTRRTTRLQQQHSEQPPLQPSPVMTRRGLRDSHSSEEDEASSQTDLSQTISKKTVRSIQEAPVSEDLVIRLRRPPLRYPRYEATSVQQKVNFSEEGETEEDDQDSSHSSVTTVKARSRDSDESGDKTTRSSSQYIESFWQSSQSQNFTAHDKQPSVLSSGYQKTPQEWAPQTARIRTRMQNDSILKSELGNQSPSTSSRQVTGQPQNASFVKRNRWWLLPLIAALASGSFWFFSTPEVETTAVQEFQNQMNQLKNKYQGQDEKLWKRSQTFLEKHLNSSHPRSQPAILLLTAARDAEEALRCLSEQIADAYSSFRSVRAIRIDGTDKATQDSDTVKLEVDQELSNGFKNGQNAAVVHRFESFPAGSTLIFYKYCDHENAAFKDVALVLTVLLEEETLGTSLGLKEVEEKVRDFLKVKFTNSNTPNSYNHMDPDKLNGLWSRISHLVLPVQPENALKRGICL
Focal adhesion kinase 1 (Homo sapiens), sequence (Q05397 whole entry, looked up): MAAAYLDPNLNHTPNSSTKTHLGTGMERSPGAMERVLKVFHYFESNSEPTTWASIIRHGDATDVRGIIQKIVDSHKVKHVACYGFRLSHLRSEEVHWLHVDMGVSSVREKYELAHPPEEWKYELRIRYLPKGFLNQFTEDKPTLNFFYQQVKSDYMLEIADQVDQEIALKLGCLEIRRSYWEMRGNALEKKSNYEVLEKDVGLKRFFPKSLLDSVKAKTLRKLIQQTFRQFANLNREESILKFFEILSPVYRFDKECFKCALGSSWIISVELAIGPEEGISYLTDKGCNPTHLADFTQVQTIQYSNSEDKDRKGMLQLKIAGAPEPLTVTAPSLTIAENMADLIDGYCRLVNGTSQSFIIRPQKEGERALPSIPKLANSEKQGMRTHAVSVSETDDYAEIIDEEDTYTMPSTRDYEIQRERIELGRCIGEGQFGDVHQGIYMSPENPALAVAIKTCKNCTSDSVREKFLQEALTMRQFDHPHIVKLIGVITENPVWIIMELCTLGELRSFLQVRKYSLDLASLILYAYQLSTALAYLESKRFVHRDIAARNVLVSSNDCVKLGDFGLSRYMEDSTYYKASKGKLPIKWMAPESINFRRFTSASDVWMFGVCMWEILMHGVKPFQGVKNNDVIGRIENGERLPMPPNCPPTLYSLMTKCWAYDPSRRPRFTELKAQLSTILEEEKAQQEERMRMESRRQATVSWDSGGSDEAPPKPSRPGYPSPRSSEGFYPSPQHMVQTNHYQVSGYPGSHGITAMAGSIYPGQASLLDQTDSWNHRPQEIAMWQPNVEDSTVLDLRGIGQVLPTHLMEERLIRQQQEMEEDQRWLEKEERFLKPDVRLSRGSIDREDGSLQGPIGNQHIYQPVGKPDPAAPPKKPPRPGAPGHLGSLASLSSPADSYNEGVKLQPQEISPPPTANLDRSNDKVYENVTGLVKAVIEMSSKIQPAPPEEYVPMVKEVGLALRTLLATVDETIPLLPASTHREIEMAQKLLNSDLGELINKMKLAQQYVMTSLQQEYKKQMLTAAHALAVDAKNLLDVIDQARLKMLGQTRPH
Albumin (Bos taurus), sequence (P02769 whole entry, looked up): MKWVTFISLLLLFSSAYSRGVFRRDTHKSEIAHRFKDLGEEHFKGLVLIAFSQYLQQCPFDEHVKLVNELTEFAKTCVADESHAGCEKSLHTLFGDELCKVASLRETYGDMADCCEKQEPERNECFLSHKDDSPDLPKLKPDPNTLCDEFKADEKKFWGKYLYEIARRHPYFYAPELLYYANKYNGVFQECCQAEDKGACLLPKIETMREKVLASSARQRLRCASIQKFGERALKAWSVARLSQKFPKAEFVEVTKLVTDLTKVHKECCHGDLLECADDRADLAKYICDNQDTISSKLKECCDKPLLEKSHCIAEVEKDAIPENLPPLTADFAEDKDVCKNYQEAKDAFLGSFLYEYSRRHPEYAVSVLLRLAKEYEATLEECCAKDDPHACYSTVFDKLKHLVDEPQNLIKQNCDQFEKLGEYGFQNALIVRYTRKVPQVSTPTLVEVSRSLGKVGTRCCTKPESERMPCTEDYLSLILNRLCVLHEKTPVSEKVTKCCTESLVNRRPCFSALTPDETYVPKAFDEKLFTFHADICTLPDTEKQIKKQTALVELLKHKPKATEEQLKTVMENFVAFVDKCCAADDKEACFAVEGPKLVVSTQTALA
Follistatin (Homo sapiens), sequence (P19883 whole entry, looked up): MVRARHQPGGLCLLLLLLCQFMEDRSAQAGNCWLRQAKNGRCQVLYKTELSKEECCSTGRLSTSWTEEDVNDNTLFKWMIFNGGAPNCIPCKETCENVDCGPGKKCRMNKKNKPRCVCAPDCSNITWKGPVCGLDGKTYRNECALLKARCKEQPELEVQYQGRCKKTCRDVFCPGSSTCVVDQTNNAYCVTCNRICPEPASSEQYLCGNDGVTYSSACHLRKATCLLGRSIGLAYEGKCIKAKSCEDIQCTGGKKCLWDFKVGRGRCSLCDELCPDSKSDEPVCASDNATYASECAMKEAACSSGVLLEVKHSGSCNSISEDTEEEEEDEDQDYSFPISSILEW

As to `Cc1ccc(N2C(=O)c3ccccc3[C@](C)(C(=O)NCC(F)(F)F)[C@@H]2c2ccc(CO)cc2)nc1`, the composite z-score was -0.136 in test [1]; -0.438 in test [2]; -1.6 in [3]; -0.403 in test [5]; -0.177 in test [6]; 0.869 in test [7]. For the same molecule, the composite z-score in [8] was -0.552; in [9] it was 0.0759; in test [10], -1.78; in test [11] it was -1.8; in test [12], -1.26; in test [13], -1.32. For the same molecule, the composite z-score in test [14] was -1.22; in test [15] it was -0.637; in [16], -1.94; in test [17] it was -1.6; in test [18], -0.986; in [20] it was -2.1. Also, the composite Z-score in test [4] is -0.326 (inactive). This molecule also registered a z-score in test [19] of -0.2.

As to `O=c1n(-c2ccccc2)c(=O)n2n1CC(COc1ccccc1)=C1[C@@H](CCc3ccccc3)OB(O)C[C@@H]12`, the composite z-score is -0.118 in test [1]; 0.684 in [2]; 0.488 in test [3]; 0.0596 in test [5]; -0.063 in [6]; 0.0107 in [7]. For the same molecule, the composite z-score in test [8] was determined as 0.516; in test [9], 0.362; in [10], 1.3; in [11], 0.0848; in test [12], 0.515; in test [13], 1.01. Besides, the composite z-score in test [14] was determined as 1.04; in test [15] it was 0.12; in [16], 0.501; in test [17] it was 0.763; in [18] it was 0.853; in [20], 1.52. Moreover, the composite Z-score in [4] is 0.237 (inactive). The molecule further returned a z-score in [19] of 1.25.

Take `C#CCOc1ccc(C[C@H]2C(=O)O[C@H](Cc3ccccc3)[C@H](/C=C/C3CC3)N2CC#C)cc1`: the composite z-score is -0.433 in [1]; 0.204 in test [2]; -0.0855 in test [3]; -0.165 in test [5]; -0.172 in [6]; 0.643 in test [7]. For the same molecule, the composite z-score was -0.104 in [8]; 0.0683 in [9]; -0.0391 in [10]; 0.445 in test [11]; -0.224 in [12]; -0.146 in test [13]. The composite z-score is 0.128 in test [14]; 0.386 in test [15]; 0.273 in [16]; -0.322 in test [17]; -0.349 in test [18]; -0.433 in test [20]. Also, in test [4], the composite Z-score was 0.319 (inactive). In test [19], the z-score was determined as 4.32.

On to `NC(=O)N1C(=O)C2C(C1=O)C1C=C(c3ccc(CO)cc3)C2C(C2CC2)N1Cc1cc2c(cc1Br)OCO2` (stereo not given), for which the composite z-score in test [1] is -0.0689; in test [2], 1.11; in [3], 0.585; in test [5], -0.0377; in test [6], -0.0745; in [7], 0.762. The composite z-score in test [8] was 1.32; in test [9], -0.421; in test [10] it was 0.61; in test [11], -0.312; in test [12], 0.574; in test [13], 2.29. The composite z-score in test [14] was 0.066; in test [15] it was 0.138; in test [16], 0.157; in test [17], 0.197; in test [18], -0.149; in test [20] it was 0.828. For the same molecule, in [4], the composite Z-score was 0.219 (inactive). In addition, in test [19], the z-score was 1.96.

For `O=C1O[C@H](c2ccccc2)[C@H](c2ccccc2)N2[C@H]1[C@@H](C(=O)Nc1nc3ccccc3s1)[C@]1(C(=O)Nc3ccc(C#CCCO)cc31)[C@H]2c1ccccc1OCCO`, the composite z-score was 1.3 in [1]; 1.26 in test [2]; 0.596 in [3]; 0.0695 in test [5]; -0.0155 in test [6]; 0.671 in test [7]. Moreover, the composite z-score in [8] was 2.43; in test [9] it was 0.849; in test [10], 1.31; in [11], -0.0204; in test [12], 1.18; in test [13] it was 1.42. Also, the composite z-score in [14] came to 1.2; in test [15] it was 0.705; in test [16] it was 0.89; in [17], 1.09; in test [18], 0.479; in test [20] it was 0.287. The composite Z-score in test [4] was 0.231 (inactive). For the same molecule, the z-score in [19] is -1.93.

Take `COc1ccc(/C=C/C(=O)c2cccc(OCC(=O)OC(C)(C)C)c2)cc1`: the composite z-score in test [1] was -0.5; in test [2] it was 0.154; in [3] it was 0.396; in [5] it was -0.176; in test [6], -0.133; in [7], -0.0082. The composite z-score in [8] was 0.872; in test [9], 0.651; in test [10] it was 1.02; in [11], -0.55; in [12], 0.4; in test [13], 0.0179. Besides, the composite z-score in test [14] is 0.67; in test [15], 0.168; in test [16], 0.158; in test [17], -0.708; in test [18], -0.453; in test [20], -0.51. Besides, in test [4], the composite Z-score is -0.0202 (inactive). The z-score in test [19] is 1.57.

In the case of `CC(C)CNC(=O)[C@@H]1c2ccccc2C(=O)N(Cc2ccc(OC(F)(F)F)cc2)[C@H]1c1ccc(CO)cc1`, the composite z-score in test [1] stood at 0.327; in test [2], 1.69; in test [3], 0.0335; in test [5] it was 0.0813; in test [6], 0.0081; in [7], 0.572. In addition, the composite z-score in [8] is 2.36; in test [9] it was 0.0712; in [10] it was 1.3; in test [11], -0.0181; in test [12], 1.07; in [13], 1.31. In addition, the composite z-score in test [14] was 1.19; in [15], 1.04; in test [16], 0.647; in test [17] it was 1.34; in test [18] it was 1.09; in test [20], 1.52. Moreover, in [4], the composite Z-score is 0.465 (inactive). The molecule further registered a z-score in test [19] of 0.71.

For the molecule `[N-]=[N+]=Nc1ccccc1[C@H]1OC(c2ccc(OCCCO)cc2)=N[C@@]1(Cc1ccccc1)C(N)=O`, the composite z-score in test [1] stood at 0.489; in test [2], 1.12; in [3] it was 0.869; in test [5], 0.416; in test [6], 0.0521; in test [7], 0.623. Further, the composite z-score in test [8] was 0.798; in test [9] it was 0.577; in test [10], 1.31; in test [11], -0.751; in test [12] it was 1.16; in [13], 2.59. Besides, the composite z-score stood at 1.21 in [14]; 0.0957 in test [15]; 0.997 in [16]; 1.32 in test [17]; 0.479 in test [18]; 0.97 in test [20]. For the same molecule, in test [4], the composite Z-score is 0.382 (inactive). In test [19], this molecule registered a z-score of 1.5.
